Source: PubChem BioAssay AID504411 (The Scripps Research Institute Molecular Screening Center, 2011)
In all, about 340,000 compounds went through this assay and about 200 (0.059%) were called active. The list comes from a sample in which actives are over-represented; it also holds similar structures and randomly drawn compounds. Unmarked numbers belong to inactive results. No stated cut-off is given here; in the data, active means inhibition above about 34%; inactive means the rest.

Biological target: Diacylglycerol lipase-beta (Homo sapiens) (UniProt Q8NCG7)
Assay: DAGLB lipase inhibitors, primary screen, biochemical, fluorescence, HTS (AID 504411);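 further: 0% = enzyme with vehicle and 100% = wells lacking enzyme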
Conditions: HEK293T DAGLB membrane lysate, EnzChek fluorogenic substrate; at 5.17 µM; active compounds read high

Chain of Diacylglycerol lipase-beta (Homo sapiens) (Q8NCG7 whole entry, looked up): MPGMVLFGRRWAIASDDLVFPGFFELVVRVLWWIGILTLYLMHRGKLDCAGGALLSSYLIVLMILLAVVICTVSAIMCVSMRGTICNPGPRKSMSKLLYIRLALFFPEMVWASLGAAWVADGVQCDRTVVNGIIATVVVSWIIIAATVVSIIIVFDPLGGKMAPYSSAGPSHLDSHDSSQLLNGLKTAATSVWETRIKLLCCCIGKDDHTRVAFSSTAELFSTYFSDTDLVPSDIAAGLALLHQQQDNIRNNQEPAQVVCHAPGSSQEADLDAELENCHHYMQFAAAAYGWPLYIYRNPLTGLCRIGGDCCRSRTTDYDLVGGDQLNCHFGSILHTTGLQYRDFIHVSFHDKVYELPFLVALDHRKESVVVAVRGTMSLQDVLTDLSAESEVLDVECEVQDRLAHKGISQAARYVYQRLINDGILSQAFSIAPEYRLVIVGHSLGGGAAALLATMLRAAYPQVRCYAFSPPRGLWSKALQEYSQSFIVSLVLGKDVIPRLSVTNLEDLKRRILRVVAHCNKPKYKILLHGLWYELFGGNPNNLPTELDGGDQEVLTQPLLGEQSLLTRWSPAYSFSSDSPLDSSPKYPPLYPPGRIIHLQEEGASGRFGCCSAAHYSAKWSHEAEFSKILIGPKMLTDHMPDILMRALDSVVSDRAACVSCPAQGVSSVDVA

Row | Structure (SMILES) | inhibition
1 | COc1ccc(CCNC(=O)c2ccc(NC(=O)CC3SC(N4CCCCC4)=NC3=O)cc2)cc1OC (stereo not drawn) | 2.1%
2 | CN1CCC(N(C)C(=O)c2ccc(Cl)c(S(=O)(=O)Nc3ccc(Cl)cc3)c2)CC1 | -0.08%
3 | CC(=O)Nc1ccc(/C(C)=N/NC(=O)CN(c2ccccc2Br)S(C)(=O)=O)cc1 | 1.17%
4 | Cc1ccc(Cl)c(NC(=O)CN(C)CC(=O)Nc2ccc(F)c(F)c2F)c1Cl | 2.92%
5 | CCOc1ccc(S(=O)(=O)NCCC(=O)NCC(C)(C)N2CCOCC2)cc1 | 1.14%
6 | O=C1C(=O)N(CCN2CCOCC2)C(c2ccccn2)/C1=C(/O)c1ccc(Cl)cc1 (stereo not drawn) | 1.82%
7 | COCCNC(=O)CCCN1C(=O)c2ccccc2Sc2ncccc21 | 0.34%
8 | COC(=O)CN1C(C)=Nc2ccc(Br)cc2C1c1ccccc1 (stereo not drawn) | 0.08%
9 | O=C(Oc1cccc(N2C(=O)C3C4c5ccccc5C(c5ccccc54)C3C2=O)c1)c1ccco1 (stereo not drawn) | 34.9% (active)
10 | C=CCN(C(=O)Cn1ncc2c1-c1cc(C)ccc1OC2)c1ccccc1 | -2.66%
11 | COc1ccc(OC)c(NC(=O)CN(C)CCOc2ccc(Br)cc2)c1 | -4.02%
12 | O=C(CCc1ccc(O)cc1)NN=Cc1cc(Br)ccc1O | 3.63%
13 | O=C(Nc1c2c(nn1-c1cccc(Cl)c1)CS(=O)(=O)C2)c1cccs1 | -3.19%
14 | C/C(=N\OCC(=O)Nc1ccc(Br)cc1)c1cccs1 | -7.81%
15 | COc1ccc(N(CC(=O)N2CCOCC2)S(=O)(=O)c2ccccc2)cc1Cl | -0.45%
16 | CCOC(=O)c1nn(-c2ccccc2F)c2nc(Nc3ccccc3)cc(=O)n12 | 0.18%
17 | Cc1oc2cc3oc(=O)ccc3cc2c1C | -1.48%
18 | COc1ccc(CNC(=O)C(=O)N2CCC3(CC2)OCCN3S(=O)(=O)c2ccc(C)cc2)cc1 | -1.66%
19 | CCOC(=O)c1c(NC(=O)CCCN2CCOCC2)sc2c1CC(C)(C)OC2 | -0.04%
20 | c1ccc2c(c1)OCCOCCOCCO2 | 0.06%
21 | COc1cc(NC(=O)CCS(=O)(=O)c2ccc3c(c2)oc(=O)n3C)cc(OC)c1 | -2.39%
22 | COc1ccc(/C=N/OCc2ccccc2C#N)c(OC)c1 | -2.91%

Row | Structure (SMILES) | inhibition
23 | CC1(C)OC(=O)C(=CNC(CO)C(=O)O)C(=O)O1 (stereo not drawn) | -0.76%
24 | NC(N)=NCCCc1cn(CC(=O)N2CCNCC2)nn1 | -3.67%
25 | O=C(NC1CCCC1)C1CC(=O)N(c2ccc(F)cc2)C1 (stereo not drawn) | 2.14%
26 | Cc1ccccc1CSc1nnc(Cn2c(=O)sc3ccccc32)n1C | 0.6%
27 | O=C(N[C@@H]1C/C=C\C[C@@H](CC(=O)N(CCO)Cc2ccccc2)C(=O)N[C@H](Cc2ccccc2)COC1=O)OCC1c2ccccc2-c2ccccc21 | -1.54%
28 | COc1ccc(S(=O)(=O)Nc2ccc3cn[nH]c3c2)cc1[N+](=O)[O-] | -1.73%
29 | O=C(c1cccs1)N1CCCC(c2nc(-c3ccc(F)cc3)no2)C1 (stereo not drawn) | -7.27%
30 | O=C(O)c1ccccc1-c1ccccc1C(=O)Nc1ccccc1Br | 0.09%
31 | Cc1ccnc(NC(=O)CCC(=O)N(CC(=O)NCCc2ccccc2)Cc2cccs2)c1 | -0.29%
32 | CSC1=N/C(=C\C=C\c2cccs2)C(=O)S1 | 6.62%
33 | NC(N)=Nc1nc2ccc(Br)cc2c(=O)[nH]1 | -0.46%
34 | Cc1ccccc1C(=O)NNC(=O)CN1C(=O)c2ccccc2C1=O | 0.77%
35 | Cc1c(CCO)c(=O)[nH]n1C(=O)c1c(F)cccc1F | -0.98%
36 | CCc1cc(C(=O)N(CC)CC(=O)Nc2c(F)cccc2F)sc1C | -0.43%
37 | COc1ccccc1C(=O)NC(=O)COC(=O)C1CC1 | 3.34%
38 | Cc1ccccc1C(=O)N1CCC(C(=O)Oc2ccc(C#N)cc2)CC1 | -0.99%
39 | COc1ccc(-c2nc(N)sc2C2(O)C(=O)Nc3c(Br)cc(F)cc32)cc1OC (stereo not drawn) | -0.83%
40 | CC(=O)c1nn(-c2cccc(Br)c2)cc1C(=O)c1cccc2ccccc12 | -10.7%
41 | CCOC(=O)c1cnc2ccc(F)cc2c1Nc1ccc2c(c1)OCCO2 | -13.6%
42 | Nc1ccc(Cl)c(S(=O)(=O)Nc2ccccc2Cl)c1 | 2.95%
43 | CN(C(=O)CSc1nnc(C2CC2)n1C)C1CCCc2ccccc21 (stereo not drawn) | 1.81%
44 | COc1ccc(Br)cc1/C=N/Nc1ccc(S(=O)(=O)Nc2ccccc2C(=O)O)cc1[N+](=O)[O-] | 35.8% (active)

Row | Structure (SMILES) | inhibition
45 | COc1ccc(CN2CCN(Cc3cn(C)nc3-c3ccccc3)CC2CCO)c(C)c1C (stereo not drawn) | -4.22%
46 | O=C1CCCN1CCCNC(=S)Nc1ccc(F)c(Cl)c1 | 0.01%
47 | COc1cccc(/C=N/Nc2ccc(S(=O)(=O)Nc3ccccc3C(=O)O)cc2[N+](=O)[O-])c1O | 39.5% (active)
48 | Cc1ccccc1C(=O)N1CCC(C(=O)Nc2ccc(S(=O)(=O)N(C)C(C)C)cc2)CC1 | -0.44%
49 | CCN1CCN(CC(=O)c2cc(OC)c(OC)c(OC)c2)CC1 | -1.97%
50 | COC(=O)c1cccc(N2C(=O)C3C4C=CC(CC4)C3C2=O)c1 (stereo not drawn) | -2.32%
51 | Cc1nn(-c2ncccn2)c2c1C(=O)CC(C)(C)C2Br (stereo not drawn) | -0.78%
52 | COc1cccc(NC(=O)CN(C)CC(=O)c2c(N)n(Cc3ccccc3)c(=O)n(C)c2=O)c1 | 0.04%
53 | COc1ccc(S(=O)(=O)/N=C2\C=C(NS(=O)(=O)c3ccccc3)C(=O)c3ccccc32)cc1 | 19.7%
54 | O=C(Nc1nnc(CCN2CCCCC2)s1)c1cccc(Cl)c1 | 0.09%
55 | O=C(CN1CCC(NC(=O)C2CC2)CC1)Nc1ccccc1[N+](=O)[O-] | 1.28%
56 | Cc1ccc(S(=O)(=O)N/N=C(\c2ccccc2)C2CC2)cc1 | 0.32%
57 | CCOC(=O)N1CCC(O)(c2cc(C)c(C)cc2C)CC1 | -4.76%
58 | Cc1ccc(S(=O)(=O)N2[C@@H](c3ccc(Br)cc3)C(C(=O)O)=C[C@H]2CC2CCCC2)cc1 | 7.5%
59 | CCOC(=O)C1=C(C)OC(N)=C(C#N)C1c1cncc(-c2ccc(F)cc2)c1 (stereo not drawn) | -3.22%
60 | COc1ccc(C2=NS(=O)(=O)N(C)C(C(=O)NC(C)c3ccccc3)=C2)cc1 (stereo not drawn) | -1.27%
61 | CC(NC(=O)c1ccccc1SCC(=O)N1CCCC1)c1ccccc1 (stereo not drawn) | 0.41%
62 | COc1ccc(/C=C/CN2CCN(Cc3ccc(C)cc3)C(CCO)C2)cc1 (stereo not drawn) | -2.8%
63 | COCc1ccc(CN2CCC(Oc3ccc(C(=O)NCc4ccccn4)cc3)CC2)o1 | -0.42%
64 | O=C1Cc2cc(S(=O)(=O)Nc3cccc(F)c3)ccc2N1 | 0.82%
65 | CC(NC(=O)c1ccc(S(=O)(=O)Nc2ccccc2)cc1)c1ccc(S(N)(=O)=O)cc1 (stereo not drawn) | 1.2%
66 | COC(=O)C(=Nc1ccccc1)/C(C(=O)C(=O)N(C)c1ccccc1)=C(\O)c1ccc(Cl)cc1 | 4.54%

Row | Structure (SMILES) | inhibition
67 | Cc1ccc(Cc2c(-c3ccccc3)nc3ccc(Cl)cn23)cc1 | -5.98%
68 | Cc1ccc2cccc(O)c2[n+]1[O-] | 1.39%
69 | COc1ccc(C(=O)Cn2nnc(-c3ccc(N4CCOCC4)cc3)n2)cc1OC | 0.4%
70 | O=c1oc(-c2ccccc2NS(=O)(=O)c2ccc(Cl)cc2)nc2ccccc12 | 6.09%
71 | Nc1ccccc1-c1nc2ccncc2[nH]1 | 0.67%
72 | O=C(O)CCCCCCCCc1cn(CN2C(=O)c3ccccc3C2=O)nn1 | 1.19%
73 | Cc1ccc(N2CC(C(=O)N3CCC4(CC3)CC(=O)c3ccccc3O4)CC2=O)cc1C (stereo not drawn) | -0.05%
74 | CC(=O)Nc1ccc(N2C(=O)C3C4CC(=O)C(c5ccccc54)C3C2=O)cc1 (stereo not drawn) | 2.73%
75 | COCc1cc(C)n(CC(=O)NCC2CCCO2)c(=O)c1C#N (stereo not drawn) | 0.87%
76 | CCOC(=O)c1sc(/N=C/Nc2nc(C)c(C(=O)OCC)s2)nc1C | -0.89%
77 | CCc1c(C)sc(NC(=O)c2cccs2)c1C(N)=O | -1.07%
78 | Cc1cc(F)ccc1S(=O)(=O)Nc1ncnc2scc(-c3ccc(F)cc3)c12 | 11%
79 | COC(=O)c1cc(N2CCNCC2)nc2ccccc12 | 1.6%
80 | CCN(CC(=O)Nc1ccc(NC(C)=O)cc1)C(=O)CSC(=S)N1CCCC1 | -0.87%
81 | O=C(Cc1ccc(Cl)cc1)NCc1nc(-c2ccccc2)no1 | -5.92%
82 | Cn1c(-c2ccc(C(=O)c3ccccc3)s2)nc2ccccc21 | -0.73%
83 | O=[N+]([O-])c1cc(S(=O)(=O)CCCN2CCOCC2)ccc1F | -0.41%
84 | CCOc1ccc(C(O)Cn2c(=N)n(CCN3CCCCC3)c3ccccc32)cc1 (stereo not drawn) | -2.39%
85 | CC(Sc1nncn1C)C(=O)Nc1cc(C(F)(F)F)ccc1N1CCOCC1 (stereo not drawn) | 0.9%
86 | CCC(Oc1ccccc1C)C(=O)Nc1ccc(S(=O)(=O)Nc2cc(C)on2)cc1 (stereo not drawn) | 2.56%
87 | Cc1cc(NC(=O)Nc2c[nH]c(=O)[nH]c2=O)ccc1Br | -0.76%
88 | Cc1nc2ccc(S(=O)(=O)N(C)CC(=O)NC(C)c3ccccc3)cc2s1 (stereo not drawn) | 1.36%
